Compounds without any hit were thinned out: in the full panel of roughly 79,000, 15% have a hit. Rule as the data show it: active = growth inhibition above about 70%; inactive = the rest.
Columns and labels:
[1] = NCI Yeast Anticancer Drug Screen. Data for the rad50 strain (AID 155);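 also: 0% = growth of vehicle-only cultures of the same strain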; conditions: S. cerevisiae rad50 strain growth inhibition; at 50.0 µM; active compounds read high
How it was run: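 Cells are treated with compound, grown, and their growth is then scored against vehicle-only cultures of the same repair-deficient yeast strain.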

[2] = NCI Yeast Anticancer Drug Screen. Data for the mec2-1 strain (AID 157); conditions: S. cerevisiae mec2-1 strain, at 50.0 µM, active compounds read high
How it was run: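 Readout is yeast growth inhibition, normalised to vehicle-treated controls, in the mec2-1 strain exposed to compound.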

[3] = NCI Yeast Anticancer Drug Screen. Data for the sgs1 mgt1 strain (AID 161);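 also: 0% = growth of cultures given vehicle only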; conditions: S. cerevisiae sgs1 mgt1 strain, at 50.0 µM, active compounds read high
How it was run: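 Yeast cells carrying a defined DNA-repair defect were exposed to test compounds. Growth inhibition was measured relative to vehicle-treated controls.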

[4] = NCI Yeast Anticancer Drug Screen. Data for the cln2 rad14 strain (AID 165);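 also: 0% = growth equal to vehicle treated cultures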; conditions: S. cerevisiae cln2 rad14 strain, at 50.0 µM, active compounds read high
How it was run: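 Relative to vehicle controls, growth inhibition of compound-treated cln2 rad14 yeast was recorded.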

[5] = NCI Yeast Anticancer Drug Screen. Data for the bub3 strain (AID 167); conditions: S. cerevisiae bub3 mutant strain, at 50.0 µM, active compounds read high
How it was run: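 Part of a panel of yeast mutants defective in DNA damage repair or cell cycle regulation. Each strain is grown with compound, and inhibition is calculated relative to solvent-treated cultures.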

[6] = NCI Yeast Anticancer Drug Screen. Data for the mlh1 rad18 strain (AID 175); conditions: S. cerevisiae mlh1 rad18 strain growth inhibition; at 50.0 µM; active compounds read high
How it was run: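 Test agents were incubated with a yeast strain of defined genotype (DNA damage repair defect). Inhibition of growth was derived by comparison with vehicle-exposed cultures.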

Measured: growth inhibition

Nc1cc(C(F)(F)F)ccc1F
inactive: [1] 2.5% | [2] -13.8% | [3] -9% | [4] -5.6% | [5] 6.65% | [6] 27.4%

O=C(c1ccccc1)[C@H]1Nc2ccc(Cl)cc2[C@H]2CCC[C@@H]12
inactive: [1] -2.4% | [2] -30.2% | [3] 0.1% | [4] 10.2% | [5] -14.6% | [6] -17.1%

N#CNC(N)=Nc1ccc(Cl)cc1
inactive: [1] 5.35% | [2] 7.5% | [3] -27.9% | [4] 19.6% | [5] -19.6% | [6] -17.4%

C=CCNCc1cc(Cl)cc(Cl)c1O
inactive: [1] -8.35% | [2] -4.4% | [3] -19.1% | [4] -51.1% | [5] -10.2% | [6] 17.2%

CC(=O)OCC1OC(N2C(=O)/C(=C/c3ccc4c(c3)OCO4)SC2=S)C(OC(C)=O)C(OC(C)=O)C1OC(C)=O (stereo not given)
inactive: [1] 1.5% | [2] -12.2% | [3] -20.9% | [4] 1.15% | [5] 0.15% | [6] 0.2%

COc1ccc(-c2nnc(-c3ccc(OC)cc3)o2)cc1
inactive: [1] 20.1% | [2] -2.85% | [3] 16.5% | [4] 0.2% | [5] 1.15% | [6] -7.95%

CC(=O)Nc1nc2c(s1)CCc1ccccc1-2
inactive: [1] 49.4% | [2] 13.8% | [3] 12.8% | [4] 5.6% | [5] 10.1% | [6] 15.2%

CCNC(=O)C(C(=O)OC)c1ccccc1 (stereo not given)
inactive: [1] 3.7% | [2] -1.5% | [3] 5.3% | [4] -3.45% | [5] 30.8% | [6] 1.2%

CC1(C)[C@@H]2C[C@H]1[C@@H](Cc1cccc(C[C@H]3c4cc(-c5ccccn5)ncc4[C@H]4C[C@@H]3C4(C)C)c1)c1cc(-c3ccccn3)ncc12
inactive: [1] 45.4% | [2] 28.2% | [3] 45.4% | [4] 16.8% | [5] 45.9% | [6] 45.4%

Cc1ncc2c(n1)NC(c1ccc([N+](=O)[O-])cc1)NC2 (stereo not given)
inactive: [1] 0.45% | [2] -2.9% | [3] -16.6% | [4] -3.7% | [5] 14.7% | [6] -1.7%

COc1ccc2[nH]c(=O)cc(C)c2c1
inactive: [1] -5.35% | [2] -4.1% | [3] -1.6% | [4] -37.7% | [5] 18.9% | [6] -85.3%

c1ccc(SCN(CSc2ccccc2)c2ccccc2)cc1
inactive: [1] -1.35% | [2] 26.9% | [3] 13.8% | [4] 66.8% | [5] 22.1% | [6] 14.8%

C[Si]1(C)CC[Si](C)(C)OS(=O)(=O)O1
inactive: [1] 8.2% | [2] -8.35% | [3] -4.75% | [4] -49.8% | [5] -9.05% | [6] 3.6%

O=C(NC1CCCCC1Cl)C1CCCCC1 (stereo not given)
inactive: [1] 17.1% | [2] 18.6% | [3] 2.15% | [4] 5.4% | [5] -6.7% | [6] -14.8%

Cn1c(=O)c2ccccc2c2cc([N+](=O)[O-])ccc21
inactive: [1] -11.8% | [2] -5.05% | [3] -18.5% | [4] 1.1% | [5] 12.7% | [6] -4.2%

CC(=O)Nc1cc2c(cc1Cl)-c1cc(Cl)c(Cl)cc1C2=O
inactive: [1] -18.1% | [2] -2.55% | [3] -9.85% | [4] -25.1% | [5] -20.7% | [6] -17.5%

CCCCCCC1OCCO1
inactive: [1] 29.8% | [2] 2.8% | [3] 16.5% | [4] -12.8% | [5] -4.8% | [6] 15.1%

S=C(S)N(Cc1ccccc1)Cc1ccccc1 (tested in a mixture with another compound)
inactive: [1] 2.85% | [2] 0.7% | [3] 3.7% | [4] -18.8% | [5] 12.8% | [6] -2.05%

Cn1c(NC(=O)C(=O)NC23CC4CC(CC(C4)C2)C3)nc2ccccc21
inactive: [1] -1.9% | [2] -11.4% | [3] -9.7% | [4] 5.8% | [5] -7.25% | [6] 8.55%

C=CCCCCCCCCCO
inactive: [1] -9.2% | [2] -11% | [3] -1.9% | [4] 10.8% | [5] -18.4% | [6] -1.8%

— PubChem BioAssay (NCI)
